Laboratory results taken from PubChem BioAssay AID1645887 (National Center for Advancing Translational Sciences (NCATS), 2021).
Values joined by “and” are separate entries in the source; they are usually repeats but may differ in a detail not shown here. Identical values can stand only once. The campaign covered roughly 16,000 compounds. About 40 (0.2%) were called active. Another 1% or so got no clear call; they are omitted. This excerpt belongs to a sample that is enriched for actives. Some structures have more than one record in an assay (separate samples or runs), and their calls can disagree. Unmarked numbers belong to inactive results. The call rests on the fitted dose curve; in most records, active means well fitted activation curve with a large enough effect; inconclusive means small, poorly fitted or top-dose-only effect, or another doubt; inactive means no such curve, though single readings can be large or run the other way.

biological target: Rap guanine nucleotide exchange factor 4 (Homo sapiens) (UniProt Q8WZA2); assay: Validation qHTS for agonist of cAMP-regulated guanine nucleotide exchange factor 4 (EPAC2); conditions: EPAC2 Rap1B BODIPY-GDP exchange, fluorescence; activation: hits give high values;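 on activation: exchange makes BODIPY-GDP fluorescence drop when released from Rap1B; series mostly up to about 150 µM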
Sequence (Q8WZA2 whole entry, looked up): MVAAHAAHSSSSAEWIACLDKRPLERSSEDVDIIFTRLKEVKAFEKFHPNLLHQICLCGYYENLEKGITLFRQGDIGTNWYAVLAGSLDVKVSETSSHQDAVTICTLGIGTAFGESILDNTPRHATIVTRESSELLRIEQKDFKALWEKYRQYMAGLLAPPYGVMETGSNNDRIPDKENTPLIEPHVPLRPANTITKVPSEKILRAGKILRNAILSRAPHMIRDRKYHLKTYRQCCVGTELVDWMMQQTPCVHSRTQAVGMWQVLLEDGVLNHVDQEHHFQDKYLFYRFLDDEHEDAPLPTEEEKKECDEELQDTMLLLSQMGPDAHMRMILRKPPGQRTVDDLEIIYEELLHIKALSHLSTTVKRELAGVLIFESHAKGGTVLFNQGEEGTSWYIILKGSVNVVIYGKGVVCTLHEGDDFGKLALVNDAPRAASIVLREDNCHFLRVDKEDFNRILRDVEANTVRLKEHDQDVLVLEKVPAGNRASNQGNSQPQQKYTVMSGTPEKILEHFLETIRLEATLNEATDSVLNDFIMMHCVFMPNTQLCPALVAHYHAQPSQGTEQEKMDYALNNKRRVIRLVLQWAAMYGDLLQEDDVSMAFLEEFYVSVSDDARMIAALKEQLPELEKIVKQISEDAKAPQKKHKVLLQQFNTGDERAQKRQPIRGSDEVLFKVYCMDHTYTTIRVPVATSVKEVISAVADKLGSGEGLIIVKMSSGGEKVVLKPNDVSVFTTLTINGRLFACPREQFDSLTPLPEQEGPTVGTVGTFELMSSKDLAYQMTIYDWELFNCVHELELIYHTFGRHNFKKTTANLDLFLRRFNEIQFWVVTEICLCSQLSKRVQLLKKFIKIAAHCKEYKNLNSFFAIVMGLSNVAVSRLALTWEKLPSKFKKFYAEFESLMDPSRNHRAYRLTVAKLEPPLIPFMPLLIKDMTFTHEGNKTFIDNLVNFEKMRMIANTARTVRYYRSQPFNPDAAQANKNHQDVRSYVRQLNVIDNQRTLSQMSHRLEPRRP
Source text: Principle Investigator: Xiaodong Cheng Ph.D.
The University of Texas Medical Branch, […], TX
In multi-cellular eukaryotic organisms, the effects of cAMP are transduced by two ubiquitously-expressed intracellular cAMP receptors, the classic protein kinase A/cAMP-dependent protein kinase (PKA/cAPK) and the more recently discovered exchange protein directly activated by cAMP/cAMP-regulated guanine nucleotide exchange factor (EPAC/cAMP-GEF). Both PKA and EPAC are ubiquitously expressed in all tissues, and an increase in intracellular cAMP levels will lead to the activation of both PKA and EPAC. Therefore, careful dissections of the individual role and relative contribution of EPAC and PKA within the overall cAMP signaling in various model systems are critical for further elucidating the mechanism of cAMP signaling. To date no EPAC-specific antagonists and agonist, as well as isoform-specific agonists have been reported, and developing EPAC-specific pharmacological probes to determine the physiological functions that EPAC play in the overall cAMP-mediated signaling remains a major challenge within the research field. Furthermore, identified regulators of EPAC may lead to new mechanism-based therapeutic strategies specifically targeting the EPAC / cAMP-signaling components as EPAC has been implicated to play important roles in major human pathological conditions such as diabetes, heart disease, and cancer.
This qHTS will be used to screen the Molecular Libraries Small Molecule Repository (MLSMR) as a concentration-titration series using the NCGC unique quantitative screening (qHTS) platform to find activators for EPAC1. In addition, this assay will also be used as a counterscreen for the EPAC2 qHTS. This fluorescent based assay is developed and validated for EPAC1 that measures exchange using EPAC effector Rap1 complex with BODIPY-GDP, a GDP analog with a tethered fluorophores. Activators are identified by monitoring the change in fluorescence signal as the exchanged free BODIPY-GDP has a reduced fluorescence compared to Rap1-bound BODIPY-GDP. Increase in signal (activation) is the desired outcome for the EPAC1 agonist while no activity in this assay is desired for the EPAC2 agonist counterscreen.
[1] de Rooij, J., Zwartkruis, F. J., Verheijen, M. H., Cool, R. H., Nijman, S. M., Wittinghofer, A., and Bos, J.L. (1998) Nature 396, 474-477.
Briefly, three uL of reagents (100 nM EPAC2, 250 nM RAP1B-BODIPY-GDP, 50 uM GDP) were dispensed into a 1536-well Greiner black solid-bottom medium binding assay plate. Controls and test compounds (23 nL) were transferred to the plate via a Kalypsys pin tool equipped with a 1536-pin array. The plates were centrifuged at 1,000 rpm for 15 seconds followed by 5 minute incubation at room temperature. The assay plates were read at 5 minute intervals for 30 minutes in the ViewLux plate reader using 480nm excitation and 540nm emission filters. The results were normalized to the agonist positive control of 6.5 mM cAMP.
On the % scale 0 is the no-effect control and ±100 the full control effect; potency means the concentration at half of the fitted maximal effect.

| Compound | Potency | activation |
| --- | --- | --- |
| NCC(O)c1cccc(O)c1 (configuration not stated) |  | -5.63% |
| CC(C)C[C@H](NC(=O)[C@H](Cc1ccccc1)NC(=O)CNC(=O)[C@H](CO)NC(=O)[C@@H](N)Cc1ccc(O)cc1)C(=O)N[C@H](C(=O)O)[C@H](C)O |  | 9.65% |
| CC1=NN=C(c2ccc(N)cc2)c2cc3c(cc2C1)OCO3 | 89.1 µM (active) | -34.2% |
| Nc1ccc(N=Nc2ccccc2)cc1 |  | -19.5% |
| CCN1C[C@]2(COC)CC[C@H](OC)[C@@]34C5C[C@@H]6[C@@H](OC)C[C@@]7(OCO[C@@]7([C@@H](O)C23)[C@@H]14)C5[C@H]6OC (some centres not stated) |  | -3.22% |
| O=C1/C(=C/c2ccc(N(CCCl)CCCl)cc2)Cc2ccccc21 |  | -1.94% |
| Cc1cc(O)ccc1Cl |  | -10.1% and -9.14% |
| CCOC(=O)[C@]12Cc3c(cc(OC)c(OC)c3OC)[C@H]1N(Cc1ccccc1)C(=O)c1ccccc12 |  | -19.3% |
| COc1ccc2c3c([nH]c2c1)C(C)=NCC3 |  | 23% and -2.23% and 8.55% |
| O=c1[nH]cc(N(CCCl)CCCl)c(=O)[nH]1 | 100 µM (active) |  |
| C[C@]12CCC3C(CC[C@H]4C[C@H](O)CC[C@]34C)[C@@H]1CC[C@@H]2C(=O)CO (some centres not stated) |  | -7.64% |
| CC1=NCCc2c1[nH]c1cc(O)ccc21 | 100 µM (active) |  |
| O=S(=O)(O)c1cc(O)ccc1O |  | -9.91% |
| [O]=[Cd] |  | -0.16% |
| CC(C)(C)c1cc(O)ccc1O | 56.2 µM (active) | -17% |
| CN1C2CC(OC(=O)C(CO)c3ccccc3)CC1C(O)C2 (configuration not stated) |  | -0.713% |
| NC(N)=NCCCCCCCCCCN=C(N)N |  | -12% and 0.499% |
| c1cnc(N2CC3(CCNCC3)C2)nc1 |  | 2.58% |
| O=C1OC2(c3cc(Br)c(O)cc3Oc3c2cc(Br)c(O)[c]3[Hg])c2ccccc21 (configuration not stated) | 3.98 µM (active) |  |
| CN1CCC2(CC1)CCN(C(=O)c1ccco1)CC2 |  | 1.62% |
| CN1CCCC2(CCN(C(=O)c3ccco3)CC2)C1 |  | 0.865% |
| C[C@H]1[C@@H]2Cc3ccc(O)cc3[C@@]1(C)CCN2C |  | -8.04% |
| COc1cc(C[C@@H](C)N)c(OC)cc1C |  | -5.23% |
| COc1ccc2[nH]cc(CCN(C(C)C)C(C)C)c2c1 |  | -8.55% |
| CC1(C)C(O)CC(=O)[C@]2(C)C1CC(=O)[C@]1(C)C2CC[C@@]2(C)C(c3ccoc3)OC(=O)C3O[C@@]321 (some centres not stated) |  | -10.4% |
